Assay outcomes as filed in PubChem.
Many of the other results were omitted from the sample, so hits are more common in it than they were.
Pf Dd2 inh: qHTS Primary assay for Inhibitors of Plasmodium falciparum Dd2 growth in vitro. P. falciparum Dd2 growth, SYBR Green, 72 h. Potency, µM (doses to about 28.9 µM), for inactives: at the top dose activity, negative = inhibition, usual class: inhibitors. 4.3% of 120,000 active; active = well fitted inhibition curve with a large enough effect;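 also: plate controls were DMSO vehicle for no effect and reference drug for full effect; nearly all actives have a fitted effect of over 65% in size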
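Readout: SYBR Green fluorescence, 485 nm excitation, 535 nm emission, after ~16 h lysis at 37C. Before that, Dd2-infected red cells (2.5% hematocrit) grew 72 h with compound, 29 uM top final concentration.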
* marks the source's active call; other numbers are inactive results; i = inactive; [ ] = dose if it differs, or a comment. Potency is read from the fitted curve at half-maximal effect.

SMILES	Pf Dd2 inh
CC(C)Cc1nc(CN2C[C@@H]3CC[C@H](C2)N(Cc2ccccc2)C3)no1	10µM*
CN1CCOc2c(C(=O)NCCN3CCNC3=O)cc(-c3ccc(O)c(F)c3)cc21	i
Cc1ccccc1Nc1c(-c2cccs2)nc2cccc(C)n12	-1.9%
COCC(=O)NC1CCC12CCN(S(=O)(=O)C(C)C)CC2 (configuration not stated)	-22.5%
c1ccc(OCc2cc(CC3(NC4CCC4)COC3)no2)cc1	-18.3%[44.1 µM]
Cn1c(=O)c2c(ncn2Cc2ccc(Cl)cc2)n(C)c1=O	-7.9%
CNC(=O)c1ccc(Cn2ccn3nc4c(c3c2=O)CCCC4)cc1	i
CCOc1ccc(NC(=O)CSc2nc(-c3cccc(Cl)c3)nc3c2Cc2c(CO)cnc(C)c2O3)cc1	6.6%
CCOc1ccc(NC(=O)c2oc3ccccc3c2NC(=O)COc2cccc(OC)c2)cc1	13.2%
COc1ccc(-c2noc([C@@H]3CCCN3C(=O)COc3cccc(C)c3)n2)cc1OC	i
CCC(=O)N1CCc2cc(Br)cc(S(=O)(=O)NCCc3ccc(C)cc3)c21	i
CCN(Cc1nccn1C)C(=O)c1ccc(NC[C@H]2C[C@H]3C=C[C@H]2C32CC2)nc1	i
Cc1ccccc1C(=O)N1CCC2(CC1)CCN(CCc1ccccc1)c1ccccc1O2	i
Cc1ccc(Cl)cc1NC(=O)Cn1c(=O)n(Cc2ccc(C(=O)NCc3ccc4c(c3)OCO4)cc2)c(=O)c2ccccc21	-17.4%
CN(C)Cc1cc(C[C@@H]2C[C@H](NCc3ccc(F)cc3)C2(C)C)no1	3.16µM*
CN1CCC(N[C@H]2CC(C)(C)[C@@H]3C[C@@](C)(O)CC[C@]23CCC(=O)N2CCOCC2)CC1	11.2%
COC(=O)c1ccc2nc(C[C@@H]3C[C@@H](C(C)C)[C@H](CNC(=O)c4ccccc4)C=C3C)[nH]c2c1	8.91µM*
CCOC(=O)c1[nH]cnc1C(=O)N(CCO)Cc1nccn1C	16.1%
CC[C@@]1(C(=O)O)C[C@H](C(=O)NCc2cccnc2)[C@H](c2ccc(F)cc2)N1C	-16.6%
CCc1cc(=O)n(CC(=O)Nc2cccc(Cl)c2C)c(N2CCOCC2)n1	-24.9%
CCC(C)(C)C(=O)N1C[C@@H](CO)[C@H](c2ccncc2)C1	10.7%
Cc1cccc(CCNC(=O)CN(c2ccc(C(C)C)cc2)S(=O)(=O)c2c(C)nn(C)c2C)c1	10µM*
O=C(c1ccco1)c1cn(CCOc2ccc(F)cc2)c2ccccc12	1.26µM*
O=C1CCN(S(=O)(=O)c2ccccc2)CCCC(C(=O)NCCc2ccccn2)CCN1 (configuration not stated)	11.5%
CCCCn1c(C(C)NC(=O)c2ccccc2)nc2ccccc21 (configuration not stated)	i
SMILES	Pf Dd2 inh
CC1(C(=O)NCc2ccncc2)CCc2cnc(NCc3ccccc3)nc21 (configuration not stated)	i
O=C(CC1CCN(C(=O)C2CCCC2)C1)N1CCOCC1 (configuration not stated)	5.0%
NC(=O)[C@H](CC1CCCCC1)NC(=O)[C@@H]1CN(C(=O)c2cccnc2)CCN1C(=O)C1CCCCC1	-15.1%
CCOCc1nc(C2CCCN(C(=O)c3ccoc3)C2)no1 (configuration not stated)	18.1%
CCC(O)c1cc2c(cc1NC(=O)c1cccc(Br)c1)OCCO2 (configuration not stated)	11.2µM*
Cc1ccc(-c2noc([C@@H]3CCCN3C(=O)Cc3ccccc3Cl)n2)cc1	i
Cc1nc(CN2CCOc3c(O)cc(-c4nc5ccccc5s4)cc3C2)no1	-24.9%
Cc1ccc(Cn2cc(S(=O)(=O)c3ccc(Cl)cc3)c(=O)c3cc4c(cc32)OCO4)cc1	-0.7%
COc1ccc(-c2n[nH]c3c2CC(=O)N(Cc2ccccn2)C3)cc1F	-15.8%[44.1 µM]
COc1cccc(-c2nc3cc4c(cc3cc2CN2CCSCC2)OCO4)c1OC	11.2µM*
NC(=O)[C@@H](Cc1ccccc1)NC(=O)[C@@]1(O)C[C@@H](O)[C@H](O)[C@@H](NC(=O)Cc2cccs2)C1	12.4%
Cc1ccc(NC(=O)Cn2c(=O)n(-c3ccccc3)c(=O)c3ccc(C(=O)NCc4ccc5c(c4)OCO5)cc32)cc1	-8.2%
CCc1ccc(C(=O)N2CCC(Oc3ccc(C(N)=O)cn3)CC2)cc1	5.9%
Cc1cccc(-c2ccccc2C(=O)N2CCC3(CCCN(C)C3=O)C2)c1 (configuration not stated)	-5.9%
Cc1ccc(NC(=O)c2nc(S(C)(=O)=O)ncc2N(Cc2ccc(C(C)(C)C)cc2)Cc2ccco2)cc1C	7.08µM*
CNC(=O)c1nnn2cc(C)[nH]c(=O)c12	53.4%
O=C1N[C@H](CCC(=O)N2CCC(c3nnc4ccccn34)CC2)C(=O)Nc2ccccc21	-14.1%
COc1cccc(C(=O)N2CCC(C(=O)N3CCc4nc[nH]c4C3)CC2)c1	3.7%
Cc1c(C(=O)N2CCC3(CC2)CC(C(=O)O)N(C)C3)c[nH]c(=O)c1C#N (configuration not stated)	-19.8%
CC1=C(c2ccc(C)c(C)c2)S(=O)(=O)N=C1N1CCC(C(=O)NCc2ccccc2C)CC1	i
Cc1ccsc1C(=O)N1CCC(c2nc(C3CCOCC3)no2)CC1	3.0%
Cc1ccc(Cn2cc(-c3ccncc3)cc2C(=O)N(C)Cc2ccccc2)cc1	-16.0%
O=c1c(S(=O)(=O)c2ccc(Cl)cc2)cn(Cc2ccc(F)cc2)c2ccc(F)cc12	11.2µM*
Cc1ccc(C)c(C(=O)N2CCC3(CC2)N=C(c2ccccc2)NO3)c1	i
CCCC(=O)N1Cc2ccccc2CC2(CCCN2CCC)C1 (configuration not stated)	8.91µM*
SMILES	Pf Dd2 inh
CCCc1nn(-c2ccccc2C)c(OC(C)=O)c1-c1ccc(NC(=O)CC)cc1	i
O=C1NC2(CN(Cc3ccccc3C(F)(F)F)C2)Oc2ccccc21	-13.9%
O=C1Nc2ccccc2OCC12CCN(Cc1cccnc1)CC2	i
C[C@@H]1CN(Cc2nc(C(N)=O)no2)CC[C@@]1(O)C1CCOCC1	-4.9%
Cc1ccc(Cn2cc(-c3ccncc3)cc2C(=O)NCC2CC2)cc1	11.2µM*
Cn1ccnc1CN1C[C@H]2CN(C(=O)NCc3ccccc3)CCN2C1=O	27.4%[44.1 µM]
CC1=C[C@@H](CNC(=O)C2CC2)[C@H](C(C)C)C[C@H]1Cc1nc2ccccc2n1C	i
COc1ccc(OCC2CCCN(C(=O)c3cn(C4CCCCC4)nn3)C2)cc1 (configuration not stated)	-16.1%
CS(=O)(=O)N1CCCN(Cc2ccccn2)CCNC(=O)CC1c1ccccc1 (configuration not stated)	-5.1%
COc1ccc(Cl)cc1S(=O)(=O)N1CCC(n2cnnc2C(C)C)CC1	i
O=C(c1cccnc1OC1CCN(S(=O)(=O)c2ccccc2)C1)N1CCOCC1 (configuration not stated)	-23.2%
Cc1nn(-c2ccc(C(C)C)cc2)c(C)c1[C@@H]1C=C[C@@H](NC(=O)NCc2ccccc2)C1	-29.8%[44.1 µM]
CCc1nc(-c2ccc(OC3CCN(Cc4cc(F)ccc4F)C3)cc2)no1 (configuration not stated)	28.3%[5.79 µM]
CCNC(=O)Nc1ccc(OCC(=O)N2CCCCC2)nc1	18.0%
